Experimental data reported in PubChem BioAssay AID588689 (Southern Research Specialized Biocontainment Screening …, 2011).
Hit rate of the full screen: of about 340,000 compounds, about 1,000 (0.29%) were called active. Rule as the data show it: inconclusive = inhibition above about 29% without an active follow-up result; inactive = below that. Not all results are given here. Results with a measured potency or affinity are listed apart.

Target: Genome polyprotein (Dengue virus type 2 (strain 16681-PDK53)) (UniProt P29991)
Assay: flavivirus cap methylation enzyme inhibition – biochemical, confirmation dose response, primary screen (AID 588689)
Settings: Dengue-2 NS5 methyltransferase capping enzyme assay, at 25 µM, stronger effect = higher value
[1] = measured here: pilot screen replicate inhibition

Genome polyprotein (Dengue virus type 2 (strain 16681-PDK53)), sequence (P29991 whole entry, looked up): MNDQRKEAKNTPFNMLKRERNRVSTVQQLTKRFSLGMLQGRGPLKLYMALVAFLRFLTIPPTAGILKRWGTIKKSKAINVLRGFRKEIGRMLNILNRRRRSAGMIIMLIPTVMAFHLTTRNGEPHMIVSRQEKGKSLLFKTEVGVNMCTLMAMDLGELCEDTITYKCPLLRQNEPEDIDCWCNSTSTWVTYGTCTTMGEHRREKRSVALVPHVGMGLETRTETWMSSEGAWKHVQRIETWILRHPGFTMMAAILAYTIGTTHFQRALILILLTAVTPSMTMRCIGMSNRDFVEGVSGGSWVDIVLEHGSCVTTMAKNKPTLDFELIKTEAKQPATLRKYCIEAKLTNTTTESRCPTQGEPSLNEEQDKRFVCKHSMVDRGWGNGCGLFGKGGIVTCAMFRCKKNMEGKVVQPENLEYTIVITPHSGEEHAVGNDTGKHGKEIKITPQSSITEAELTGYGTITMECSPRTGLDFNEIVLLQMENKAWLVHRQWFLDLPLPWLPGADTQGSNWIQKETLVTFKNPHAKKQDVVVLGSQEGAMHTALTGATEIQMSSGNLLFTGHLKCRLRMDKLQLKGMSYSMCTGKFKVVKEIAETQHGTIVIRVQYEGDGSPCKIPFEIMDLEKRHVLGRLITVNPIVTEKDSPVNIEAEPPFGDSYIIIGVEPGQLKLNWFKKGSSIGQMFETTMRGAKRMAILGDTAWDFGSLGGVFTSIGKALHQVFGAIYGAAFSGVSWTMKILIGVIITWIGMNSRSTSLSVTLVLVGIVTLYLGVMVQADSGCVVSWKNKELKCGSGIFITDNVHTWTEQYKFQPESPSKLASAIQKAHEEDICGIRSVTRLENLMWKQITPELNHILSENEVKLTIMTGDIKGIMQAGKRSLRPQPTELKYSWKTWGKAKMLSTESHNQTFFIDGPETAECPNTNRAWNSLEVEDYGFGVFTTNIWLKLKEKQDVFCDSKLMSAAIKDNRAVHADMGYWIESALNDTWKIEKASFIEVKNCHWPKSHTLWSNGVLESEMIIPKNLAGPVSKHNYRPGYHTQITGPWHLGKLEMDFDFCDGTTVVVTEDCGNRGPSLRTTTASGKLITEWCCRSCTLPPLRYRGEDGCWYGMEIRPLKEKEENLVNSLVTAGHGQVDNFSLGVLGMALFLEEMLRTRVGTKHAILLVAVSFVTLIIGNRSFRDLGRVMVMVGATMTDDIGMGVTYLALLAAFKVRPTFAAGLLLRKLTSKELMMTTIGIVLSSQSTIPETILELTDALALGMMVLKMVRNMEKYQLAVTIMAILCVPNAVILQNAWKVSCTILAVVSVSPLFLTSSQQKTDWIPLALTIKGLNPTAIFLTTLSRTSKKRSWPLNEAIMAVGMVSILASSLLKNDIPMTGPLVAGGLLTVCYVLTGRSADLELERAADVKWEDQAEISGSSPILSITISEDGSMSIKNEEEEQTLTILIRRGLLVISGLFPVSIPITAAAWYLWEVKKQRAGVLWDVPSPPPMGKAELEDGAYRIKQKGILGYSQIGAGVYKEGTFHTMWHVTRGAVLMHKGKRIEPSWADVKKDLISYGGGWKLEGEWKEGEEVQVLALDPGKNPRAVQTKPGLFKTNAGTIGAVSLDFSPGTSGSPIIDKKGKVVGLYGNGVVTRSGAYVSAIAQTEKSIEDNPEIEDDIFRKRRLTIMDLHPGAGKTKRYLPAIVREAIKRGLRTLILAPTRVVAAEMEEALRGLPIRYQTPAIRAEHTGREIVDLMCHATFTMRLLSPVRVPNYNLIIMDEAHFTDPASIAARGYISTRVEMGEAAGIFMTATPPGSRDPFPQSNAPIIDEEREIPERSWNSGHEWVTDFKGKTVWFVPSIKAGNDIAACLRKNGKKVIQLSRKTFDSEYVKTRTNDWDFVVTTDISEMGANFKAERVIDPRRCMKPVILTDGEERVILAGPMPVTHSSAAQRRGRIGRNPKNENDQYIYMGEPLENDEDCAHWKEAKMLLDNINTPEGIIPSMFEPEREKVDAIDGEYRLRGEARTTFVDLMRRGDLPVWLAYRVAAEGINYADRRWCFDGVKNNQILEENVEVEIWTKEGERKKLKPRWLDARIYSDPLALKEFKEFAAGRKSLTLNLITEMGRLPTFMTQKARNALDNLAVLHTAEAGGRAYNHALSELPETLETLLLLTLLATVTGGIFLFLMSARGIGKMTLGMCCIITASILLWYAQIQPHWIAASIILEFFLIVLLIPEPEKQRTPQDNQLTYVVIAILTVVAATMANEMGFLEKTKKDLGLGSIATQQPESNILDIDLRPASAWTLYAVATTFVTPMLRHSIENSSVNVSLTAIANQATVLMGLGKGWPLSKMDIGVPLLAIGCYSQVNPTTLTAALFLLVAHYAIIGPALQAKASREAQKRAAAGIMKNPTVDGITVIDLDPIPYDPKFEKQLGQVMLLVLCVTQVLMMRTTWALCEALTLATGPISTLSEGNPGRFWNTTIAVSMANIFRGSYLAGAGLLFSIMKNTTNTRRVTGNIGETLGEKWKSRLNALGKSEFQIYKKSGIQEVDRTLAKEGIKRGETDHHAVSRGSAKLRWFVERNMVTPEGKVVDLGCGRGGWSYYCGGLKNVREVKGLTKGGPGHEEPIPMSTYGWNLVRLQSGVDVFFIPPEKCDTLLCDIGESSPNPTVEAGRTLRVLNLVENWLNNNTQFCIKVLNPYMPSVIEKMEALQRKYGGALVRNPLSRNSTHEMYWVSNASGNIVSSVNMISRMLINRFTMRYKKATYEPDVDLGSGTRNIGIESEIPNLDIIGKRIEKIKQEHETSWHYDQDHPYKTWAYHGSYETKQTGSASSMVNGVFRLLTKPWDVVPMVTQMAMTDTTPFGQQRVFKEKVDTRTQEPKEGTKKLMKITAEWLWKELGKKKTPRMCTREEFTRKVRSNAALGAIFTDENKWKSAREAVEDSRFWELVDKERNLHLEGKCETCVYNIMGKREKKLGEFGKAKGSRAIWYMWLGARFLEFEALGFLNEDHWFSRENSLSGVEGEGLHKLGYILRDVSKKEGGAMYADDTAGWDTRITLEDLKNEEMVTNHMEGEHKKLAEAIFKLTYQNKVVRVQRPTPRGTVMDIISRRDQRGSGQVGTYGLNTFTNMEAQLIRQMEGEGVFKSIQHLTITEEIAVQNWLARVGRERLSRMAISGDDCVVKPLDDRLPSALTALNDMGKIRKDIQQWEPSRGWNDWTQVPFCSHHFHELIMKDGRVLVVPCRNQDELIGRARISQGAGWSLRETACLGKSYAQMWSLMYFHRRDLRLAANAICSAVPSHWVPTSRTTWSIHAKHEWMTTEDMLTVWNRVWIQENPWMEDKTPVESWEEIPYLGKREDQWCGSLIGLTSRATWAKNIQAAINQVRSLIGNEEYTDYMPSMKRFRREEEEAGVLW

Row | Compound | inhibition | inhibition [1] [%]
1 | O=C1CCc2cc(S(=O)(=O)Nc3ccccc3)cc3c2N1CCC3 | -5.11% (inactive) | –
2 | CCOc1cccc(N2CCN(CCNC(=O)Nc3ccc(C)cc3)CC2)c1C | -3.11% (inactive) | –
3 | CC(C)N(C(=O)[C@H]1C[C@H](CC(=O)NCc2ccco2)C(=O)N2CCc3c([nH]c4cc(CCC(=O)N(C)C)ccc34)[C@]12C)C(C)C | -2.31% (inactive) | 1.51
4 | Cc1ccc(-c2nnn(CC(=O)N(c3ccccc3F)C(C(=O)NC3CCCC3)c3ccncc3)n2)o1 (configuration not stated) | 5.7% (inactive) | –
5 | COC(=O)c1cc(COC(=O)c2nc3nccc(C)n3n2)oc1C | 0% (inactive) | –
6 | Clc1ccc(-c2csc(-c3ccno3)n2)cc1 | -5.36% (inactive) | –
7 | O=[N+]([O-])c1ccc(NCCCN2CCOCC2)c([N+](=O)[O-])c1 | -5.47% (inactive) | –
8 | COc1ccc(CC(=O)Nc2ccc(S(=O)(=O)Nc3cc(OC)nc(OC)n3)cc2)cc1 | 23.3% (inactive) | –
9 | O=C(O)CCCC(=O)N1CCc2cc(S(=O)(=O)N3CCc4ccccc43)ccc21 | -4.13% (inactive) | –
10 | O=C1CCCCC1(O)Cc1ccc2c(c1)OCO2 (configuration not stated) | -3.89% (inactive) | –
11 | O=c1cc(-c2ccccc2)oc2cccc(O)c12 | -5.07% (inactive) | –
12 | O=c1cc(-c2ccccc2)oc2cc(O)cc(O)c12 | -12.6% (inactive) | –
13 | CC(=O)c1cc2c(cc1NC(=O)Cc1ccsc1)OCO2 | -0.37% (inactive) | –
14 | O=C(C1CC(c2cccc(Br)c2)=NO1)N1CCc2ccccc2C1 (configuration not stated) | -3.92% (inactive) | –
15 | Cc1cccc(OCCn2nc(C(=O)O)c3ccccc3c2=O)c1 | 2.68% (inactive) | –
16 | O=C(O)c1cccc([N+](=O)[O-])c1C(=O)Nc1cccc2ccccc12 | -2.72% (inactive) | –
17 | O=C(Nc1cccc2ccccc12)c1cccc([N+](=O)[O-])c1 | -4.08% (inactive) | –
18 | COc1cc(CN=Cc2c(O)n(Cc3ccccc3)c(=S)[nH]c2=O)cc(OC)c1 | 10.8% (inactive) | –
19 | COc1c(O)ccc(/C=N/NC(=O)c2ccc3c(c2)OCCO3)c1[N+](=O)[O-] | 2.38% (inactive) | –
20 | COc1c(O)ccc(/C=N\NC(=O)c2ccc3c(c2)OCO3)c1[N+](=O)[O-] | 12.7% (inactive) | –
21 | O=C(c1cc(-c2ccncc2)nc2ccc(Cl)cc12)N1CCN(C(=O)C2CCCO2)CC1 (configuration not stated) | -1.35% (inactive) | –
22 | COC1=CC(=O)C=C(OC)C1=O | -8.21% (inactive) | –
23 | CC/C=C\C/C=C\C/C=C\CCCCCCCC(=O)O | 2.2% (inactive) | –

Row | Compound | inhibition | inhibition [1] [%]
24 | CN(CC(=O)Nc1ccccc1Cl)C(=O)CSc1nnc(-c2ccco2)o1 | -1.47% (inactive) | –
25 | CN1CCN(NC(=O)c2cc(S(=O)(=O)N3CCOCC3)c(Cl)cc2Cl)CC1 | 1.45% (inactive) | –
26 | O=C(NC(C(=O)c1ccccc1)N1CCOCC1)c1cccs1 (configuration not stated) | -6.21% (inactive) | –
27 | CCCCN1C(=O)N(CCc2ccc(F)cc2)S(=O)(=O)c2cc(C(F)(F)F)ccc21 | -0.33% (inactive) | 1.51
28 | COc1ccc2nc3ccccc3nc2c1N | 40.2% (inactive) | –
29 | Cc1cccc2nc3ccccc3nc12 | -0.76% (inactive) | –
30 | NC(=O)c1ccc(=O)n(Cc2ccc(F)c(F)c2)c1 | -1.31% (inactive) | –
31 | Cc1ccc(N)cc1O | -2.91% (inactive) | –
32 | Cc1cc(C(c2ccc(O)cc2)c2cc(C)c(O)cc2C)c(C)cc1O | -0.79% (inactive) | –
33 | Cc1ccc(CNC(=O)C(C(=O)NCc2ccc(C)o2)c2ncc(C(F)(F)F)cc2Cl)o1 | -13.8% (inactive) | –
34 | COc1ccc(Br)cc1/C=C/C(=O)NC(=S)Nc1ccc(CN2CCOCC2)cc1 | -10.4% (inactive) | –
35 | COc1ccc(Br)cc1C(=O)NC(=S)Nc1ccc(Cl)c(C(=O)O)c1 | 4.69% (inactive) | –
36 | CC1(C)OC(=O)C(=NNc2ccccc2)C(=O)O1 | -0.73% (inactive) | –
37 | c1ccc(NN=C2c3ccccc3-c3ccccc32)cc1 | -1.94% (inactive) | –
38 | COc1ccc(N(C)C(=O)c2ccc3c(c2)nnn3C)cc1 | -4.51% (inactive) | –
39 | O=C(CN1CCOCC1)Nc1ccccc1NC(=O)C1CCN(c2ncccn2)CC1 | -11.3% (inactive) | –
40 | COC(=O)[C@@]1(Cc2ccccc2)[C@H]2C(=O)N(C)C(=O)[C@H]2[C@H]2CN=C(SCc3ccc(C)cc3)N21 | 1.99% (inactive) | 0.61
41 | N/C(=N\OC(=O)c1ccco1)c1ccc(Br)cc1 | -5.29% (inactive) | –
42 | Cc1csc(/C(=N/OC(=O)c2ccco2)C(N)=O)n1 | -32.5% (inactive) | –
43 | O=C(CCCOc1cccc(Br)c1)NCCOc1ccccc1 | -4.07% (inactive) | –
44 | Cn1c(=O)c2sccc2n(CC(=O)NCCC2=CCCCC2)c1=O | -7.27% (inactive) | –
45 | CCN(CC)Cc1nc2c(c(=O)[nH]1)C1(CCCCC1)Cc1ccccc1-2 | -5.55% (inactive) | –
46 | COC(=O)c1ccc(N2NC(=O)/C(=C/c3cc(OC)c(O)c(OC)c3)C2=O)cc1 | -24.8% (inactive) | –

Row | Compound | inhibition | inhibition [1] [%]
47 | COc1ccc(NC(=O)/C(C#N)=C/c2ccc(-c3ccc(Cl)c(C(=O)O)c3)o2)cc1 | 3.44% (inactive) | –
48 | COC(=O)c1ccc(N2NC(=O)/C(=C/c3ccc(OC)c(OC)c3)C2=O)cc1 | 34.3% (inactive) | –
49 | O=Cc1ccc(-c2ccccc2C(=O)O)o1 | -2.22% (inactive) | –
50 | O=C1NN(c2cccc(Br)c2)C(=O)/C1=C/c1ccc(-c2cc([N+](=O)[O-])ccc2O)o1 | 70.1% (inactive) | –
51 | Cc1nnc(NC(=O)c2ccc3c(c2)OCO3)s1 | 8.19% (inactive) | –
52 | Cc1noc(C)c1CSCC(=O)Nc1nc2ccc(S(C)(=O)=O)cc2s1 | -2.95% (inactive) | –
53 | N#CCC(=O)N/N=C/c1ccc(OS(=O)(=O)c2ccccc2)cc1 | -3.76% (inactive) | -2.42
54 | COC(=O)Cn1c(CCS(=O)(=O)c2ccc(Cl)cc2)nc2ccccc21 | -5.46% (inactive) | –
55 | Cc1ccc(-c2cnc3ccccc3n2)cc1C | -6.51% (inactive) | –
56 | O=C(Nc1ccc2c(c1)OCO2)c1n[nH]c(=O)c2ccccc12 | 11.1% (inactive) | –
57 | CSCCC(NC(=O)C1CC1)c1nc2ccccc2[nH]1 (configuration not stated) | -5.48% (inactive) | –
58 | C[C@H](NC(=O)c1nc[nH]c1C(=O)N1CCN(C(=O)OC(C)(C)C)CC1)C(=O)OCc1ccccc1 | -2.48% (inactive) | –
59 | O=C(Nc1ccc(C(F)(F)F)cc1)c1csc(-c2ccncc2)n1 | -2.96% (inactive) | –
60 | CSc1nsc(SC)c1NC(=O)N1CCCC1 | -1.61% (inactive) | –
61 | C#CCN1C(=O)S/C(=C\c2ccc(-c3ccc(Cl)c(C(=O)O)c3)o2)C1=O | 2.31% (inactive) | –
62 | O=C(O)c1cc(-c2ccc(/C=C3\NC(=O)N(c4ccc(Cl)cc4)C3=O)o2)ccc1Cl | 13.8% (inactive) | –
63 | Cc1ccc(N2NC(=O)/C(=C/c3ccc(-c4ccc(Cl)c(C(=O)O)c4)o3)C2=O)cc1 | 15.4% (inactive) | –
64 | O=C(O)c1cc(-c2ccc(/C=C3\NC(=O)N(c4ccccc4)C3=O)o2)ccc1Cl | 3.09% (inactive) | –
65 | Cc1cn([C@H]2C[C@H](O)[C@@H](CNC(=O)CNC(=O)CN)O2)c(=O)[nH]c1=O | 2.27% (inactive) | –
66 | CCOc1ccc2nc(N/C(N)=N/S(=O)(=O)c3ccc(C)cc3)nc(C)c2c1 | -2.74% (inactive) | –
67 | Cc1ccc(NC(=O)CC(=O)c2ccccc2)cc1C | -1.66% (inactive) | –
68 | C[C@H](NC(=O)c1ccccc1Cl)C(=O)OC(C(=O)Nc1cc(C(F)(F)F)ccc1Cl)c1ccccc1 (some centres not stated) | 6.11% (inactive) | –
69 | Oc1ccccc1N=N/C(=N/Nc1ccccc1O)c1ccccc1 | 6.32% (inactive) | –

Row | Compound | inhibition | inhibition [1] [%]
70 | O=C(O)c1cc(S(=O)(=O)Nc2ccccc2C(=O)O)ccc1O | 24.8% (inactive) | –
71 | CC(=O)Nc1ccc(N2CCCCC2)c(C(=O)Nc2cccc(C)c2)c1 | 1.3% (inactive) | –
72 | Cc1cccc(NC(=O)c2cc(NC(=O)C3CCCCC3C(=O)O)ccc2N2CCOCC2)c1 (configuration not stated) | 3.25% (inactive) | –
73 | Cc1cnc(C(=O)OCc2nc3ccsc3c(=O)[nH]2)cn1 | -4.41% (inactive) | –
74 | Cc1ncc(CN2CCCC(C(=O)Nc3ccc(-c4ccco4)cc3)C2)cn1 (configuration not stated) | -25.6% (inactive) | –
75 | O=C1C(=C(O)c2ccccc2)C(=O)c2ccccc21 | 12.9% (inactive) | –
76 | O=C1C(=O)c2ccc(-c3ccccc3)cc2-c2ccccc21 | -10.1% (inactive) | 8.18
77 | COc1ccccc1-n1cc(-c2ccccc2)c2c(=S)nc[nH]c21 | 7.35% (inactive) | –
78 | COc1ccc(NC(=O)CCCc2ccccc2)cc1OC | -7.95% (inactive) | –
79 | CC(=O)NC(CC(=O)OCC(=O)c1ccc(NC(=O)CC(C)C)cc1)c1ccccc1 (configuration not stated) | -7.74% (inactive) | –
80 | O=C1C(Cl)=C(Nc2ccccc2)C(=O)c2ccccc21 | 5.85% (inactive) | –
81 | O=C(O)c1cccc(NC2=C(N3CCOCC3)C(=O)c3ccccc3C2=O)c1 | 15% (inactive) | –
82 | O=C1C(Cl)=C(Nc2ccc(O)cc2)C(=O)c2ccccc21 | 27.1% (inactive) | –
83 | Cc1ccc(NC2=C(Cl)C(=O)c3ccccc3C2=O)cc1 | -0.64% (inactive) | –
84 | O=C(O)c1cccc(NC2=C(n3nnc4ccccc43)C(=O)c3ccccc3C2=O)c1 | 0.29% (inactive) | –
85 | O=C1C(Cl)=C(NCCCO)C(=O)c2ccccc21 | -6.93% (inactive) | –
86 | O=S(=O)(Nc1ccc2cn[nH]c2c1)c1ccc(Cl)cc1 | -2.71% (inactive) | –
87 | CCNC1=C(Cl)C(=O)c2ccccc2C1=O | 6.43% (inactive) | –
88 | CCOC(=O)CSc1nnc(-c2cccs2)n1-c1ccccc1 | -7.23% (inactive) | –
89 | COc1ccc(C)cc1NC(=O)NNC(=O)c1ccoc1C | 5.8% (inactive) | –
90 | COc1cccc(NC(=O)CN2CCC(NC(=O)c3ccccc3C)CC2)c1 | -2.2% (inactive) | –
91 | Cc1ccc(NC2=C(NC(=O)c3ccccc3)C(=O)c3ccccc3C2=O)cc1Cl | 26.9% (inactive) | –
92 | Cc1cccc(NC2=C(NCCO)C(=O)c3ccccc3C2=O)c1 | 1.45% (inactive) | –
